Measurements as given in PubChem BioAssay AID1159580 (chemical genetic matrix, 2015).
Screen size: about 5,500 compounds; about 2,000 (36%) were called active. Not shown: some 18% with an inconclusive outcome. No stated cut-off is given here; in the data, active means normalized growth mostly below about 0.91 (no sharp cut-off); inconclusive means no clear call, values can overlap the other calls; inactive means mostly above about 0.92. This is one part of the list.

Assay: chemical genetic growth profiling, strain panel (AID 1159580);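 further: tested at 20 µM; growth read once vehicle control cultures reached saturation at 30 °C; 1 = growth at the plate median or of vehicle wells; lower values mean less growth of the strain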
Settings: growth OD
[1] = S. cerevisiae deletion strains, locus YDR150W, strain NUM1, hits give low values
[2] = S. cerevisiae deletion strains, locus YGR078C, strain PAC10, hits give low values
[3] = S. cerevisiae deletion strains, locus YAL013W, strain DEP1, hits give low values
[4] = S. cerevisiae deletion strains, locus YBR229C, strain ROT2, hits give low values
[5] = S. cerevisiae deletion strains, locus YCL061C, strain MRC1, hits give low values
[6] = S. cerevisiae deletion strains, locus YDL101C, strain DUN1, hits give low values
[7] = S. cerevisiae deletion strains, locus YEL061C, strain CIN8, hits give low values
[8] = S. cerevisiae deletion strains, locus YHR030C, strain SLT2, hits give low values
[9] = S. cerevisiae deletion strains, locus YHR087W, strain rtc3, hits give low values
[10] = S. cerevisiae deletion strains, locus YJL187C, strain SWE1, hits give low values
[11] = S. cerevisiae deletion strains, locus YJR043C, strain POL32, hits give low values
[12] = S. cerevisiae deletion strains, locus YJR075W, strain HOC1, hits give low values
[13] = S. cerevisiae deletion strains, locus YKL190W, strain CNB1, hits give low values
[14] = S. cerevisiae deletion strains, locus YLR039C, strain RIC1, hits give low values
[15] = S. cerevisiae deletion strains, locus YLR058C, strain SHM2 (second series), hits give low values
[16] = S. cerevisiae deletion strains, locus YLR085C, strain ARP6, hits give low values
[17] = S. cerevisiae deletion strains, locus YLR262C, strain YPT6, hits give low values
[18] = S. cerevisiae deletion strains, locus YML094W, strain GIM5, hits give low values
[19] = S. cerevisiae deletion strains, locus YMR219W, strain ESC1, hits give low values
[20] = S. cerevisiae deletion strains, locus YMR263W, strain SAP30, hits give low values
[21] = S. cerevisiae deletion strains, locus YNL153C, strain GIM3, hits give low values
[22] = S. cerevisiae deletion strains, locus YNL298W, strain CLA4 (second series), hits give low values
[23] = S. cerevisiae deletion strains, locus YNL322C, strain KRE1, hits give low values
[24] = S. cerevisiae deletion strains, locus YNR030W, strain Alg12, hits give low values
[25] = S. cerevisiae deletion strains, locus YPL055C, strain LGE1, hits give low values
[26] = S. cerevisiae deletion strains, locus YPL241C, strain CIN2, hits give low values
[27] = S. cerevisiae deletion strains, locus YPR135W, strain CTF4, hits give low values

Measured: normalized growth

O=[N+]([O-])c1ccc(O[C@@H]2O[C@H](CO)[C@@H](O)[C@H](O)[C@H]2F)c([N+](=O)[O-])c1
inactive: S. cerevisiae deletion strains, locus YAL040C, strain CLN3, hits give low values 0.994 | S. cerevisiae deletion strains, locus YCL061C, strain MRC1 (second series), hits give low values 0.991 | [1] 0.991 | S. cerevisiae deletion strains, locus YDR363W, strain ESC2, hits give low values 1.03 | S. cerevisiae deletion strains, locus YER002W, strain NOP16, hits give low values 0.969 | [2] 1.01 | S. cerevisiae deletion strains, locus YNL175C, strain NOP13, hits give low values 0.986 | S. cerevisiae deletion strains, locus YNL197C, strain WHI3, hits give low values 0.995 | S. cerevisiae deletion strains, locus YNL224C, strain SQS1, hits give low values 0.984 | S. cerevisiae deletion strains, locus YOR083W, strain WHI5 (second series), hits give low values 1.02

O=[N+]([O-])c1ccc(OCCO)c([N+](=O)[O-])c1
inactive: [3] 1 | [4] 0.978 | [5] 1.04 | [6] 1.01 | [1] 0.981 | [7] 0.954 | [2] 1.02 | [8] 1.23 | [9] 0.991 | [10] 0.991 | [11] 1.01 | [12] 1.03 | [13] 1 | [14] 1.18 | [15] 0.998 | [16] 1 | [17] 1.14 | [18] 1 | [19] 0.993 | [20] 1.01 | [21] 1.01 | [22] 0.987 | [23] 0.982 | [24] 0.997 | S. cerevisiae deletion strains, locus YOL006C, strain TOP1, hits give low values 1.01 | [25] 0.989 | [26] 0.996 | [27] 1.11 | S. cerevisiae strains, strain wild type, hits give low values 0.986

O=[N+]([O-])c1ccc(S(=O)(=O)N2CCCCC2)cc1
inactive: [3] 0.994 | [4] 0.985 | [5] 0.976 | [6] 0.977 | S. cerevisiae deletion strains, locus YDL134C, strain PPH21, hits give low values 1 | [1] 0.962 | [7] 0.978 | [2] 1 | S. cerevisiae deletion strains, locus YGR229C, strain SMI1, hits give low values 1 | [8] 1 | [9] 0.994 | [10] 0.982 | [11] 0.992 | [12] 0.985 | [13] 1 | [14] 1.01 | [15] 0.997 | [16] 0.925 | [17] 1.03 | [18] 0.999 | [19] 0.989 | [20] 0.972 | S. cerevisiae deletion strains, locus YMR307W, strain GAS1, hits give low values 0.943 | S. cerevisiae deletion strains, locus YNL128W, strain TEP1, hits give low values 1 | [21] 0.975 | [22] 0.991 | [23] 0.996 | [24] 0.989 | [25] 0.976 | [26] 0.991 | [27] 0.938

O=[N+]([O-])c1ccc(ON=C2CCCCC2)c([N+](=O)[O-])c1
active: [6] 0.876 | S. cerevisiae deletion strains, locus YDR052C, strain DBF4, hits give low values 0.904 | [8] 0.608 | S. cerevisiae deletion strains, locus YHR205W, strain SCH9, hits give low values 0.448 | S. cerevisiae deletion strains, locus YJR066W, strain TOR1 (second series), hits give low values 0.429 | S. cerevisiae deletion strains, locus YKL048C, strain ELM1, hits give low values 0.783 | S. cerevisiae deletion strains, locus YLR113W, strain HOG1, hits give low values 0.749 | S. cerevisiae deletion strains, locus YPL256C, strain CLN2, hits give low values 0.765
inactive: S. cerevisiae deletion strains, locus YAR019C, strain CDC15, hits give low values 0.982 | S. cerevisiae deletion strains, locus YBL105C, strain PKC1, hits give low values 0.998 | S. cerevisiae deletion strains, locus YBR135W, strain CKS1, hits give low values 0.997 | S. cerevisiae deletion strains, locus YBR136W, strain MEC1, hits give low values 0.996 | S. cerevisiae deletion strains, locus YBR160W, strain CDC28, hits give low values 0.997 | S. cerevisiae deletion strains, locus YDL017W, strain CDC7, hits give low values 0.995 | S. cerevisiae deletion strains, locus YDL028C, strain MPS1, hits give low values 0.988 | S. cerevisiae deletion strains, locus YDL108W, strain KIN28, hits give low values 1 | S. cerevisiae deletion strains, locus YDL132W, strain cdc53, hits give low values 0.981 | S. cerevisiae deletion strains, locus YDL214C, strain PRR2, hits give low values 0.875 | S. cerevisiae deletion strains, locus YDR054C, strain cdc34, hits give low values 0.981 | S. cerevisiae deletion strains, locus YDR226W, strain ADK1, hits give low values 0.987 | S. cerevisiae deletion strains, locus YDR477W, strain SNF1, hits give low values 0.827 | S. cerevisiae deletion strains, locus YER123W, strain YCK3, hits give low values 0.722 | S. cerevisiae deletion strains, locus YER133W, strain GLC7, hits give low values 0.786 | S. cerevisiae deletion strains, locus YFL009W, strain cdc4, hits give low values 0.975 | S. cerevisiae deletion strains, locus YFL029C, strain CAK1, hits give low values 0.987 | S. cerevisiae deletion strains, locus YFR003C, strain YPI1, hits give low values 0.999 | S. cerevisiae deletion strains, locus YFR019W, strain FAB1, hits give low values 0.887 | S. cerevisiae deletion strains, locus YFR028C, strain CDC14, hits give low values 0.983 | S. cerevisiae deletion strains, locus YGR040W, strain KSS1, hits give low values 0.84 | S. cerevisiae deletion strains, locus YGR052W, strain FMP48, hits give low values 0.877 | S. cerevisiae deletion strains, locus YGR092W, strain DBF2, hits give low values 0.602 | S. cerevisiae deletion strains, locus YHR079C, strain IRE1, hits give low values 0.721 | S. cerevisiae deletion strains, locus YHR082C, strain KSP1, hits give low values 0.966 | S. cerevisiae deletion strains, locus YIL147C, strain SLN1, hits give low values 0.984 | S. cerevisiae deletion strains, locus YJL095W, strain BCK1, hits give low values 0.568 | S. cerevisiae deletion strains, locus YJL128C, strain PBS2, hits give low values 0.995 | S. cerevisiae deletion strains, locus YJL157C, strain FAR1, hits give low values 0.84 | S. cerevisiae deletion strains, locus YJR016C, strain ILV3, hits give low values 0.981 | S. cerevisiae deletion strains, locus YJR066W, strain TOR1, hits give low values 0.801 | S. cerevisiae deletion strains, locus YKL067W, strain YNK1, hits give low values 0.853 | S. cerevisiae deletion strains, locus YKL101W, strain HSL1, hits give low values 0.879 | S. cerevisiae deletion strains, locus YKL193C, strain SDS22, hits give low values 0.988 | S. cerevisiae deletion strains, locus YKL203C, strain TOR2, hits give low values 0.797 | S. cerevisiae deletion strains, locus YLR133W, strain CKI1, hits give low values 0.88 | S. cerevisiae deletion strains, locus YLR403W, strain SFP1, hits give low values 0.798 | S. cerevisiae deletion strains, locus YML070W, strain DAK1, hits give low values 0.852 | S. cerevisiae deletion strains, locus YMR001C, strain CDC5, hits give low values 0.989 | S. cerevisiae deletion strains, locus YMR205C, strain PFK2 (second series), hits give low values 0.865 | S. cerevisiae deletion strains, locus YMR277W, strain FCP1, hits give low values 0.989 | S. cerevisiae deletion strains, locus YNL006W, strain LST8, hits give low values 0.991 | S. cerevisiae deletion strains, locus YNL020C, strain ARK1, hits give low values 0.881 | S. cerevisiae deletion strains, locus YNL161W, strain CBK1, hits give low values 0.984 | S. cerevisiae deletion strains, locus YNL183C, strain NPR1, hits give low values 0.795 | S. cerevisiae deletion strains, locus YNL207W, strain RIO2, hits give low values 0.969 | S. cerevisiae deletion strains, locus YNL222W, strain SSU72, hits give low values 1 | S. cerevisiae deletion strains, locus YNL307C, strain MCK1 (second series), hits give low values 0.699 | S. cerevisiae deletion strains, locus YOL078W, strain AVO1, hits give low values 0.993 | S. cerevisiae deletion strains, locus YOL136C, strain PFK27, hits give low values 0.878 | S. cerevisiae deletion strains, locus YOR061W, strain CKA2, hits give low values 0.865 | S. cerevisiae deletion strains, locus YOR119C, strain RIO1, hits give low values 0.839 | S. cerevisiae deletion strains, locus YOR231W, strain MKK1, hits give low values 0.776 | S. cerevisiae deletion strains, locus YOR329C, strain SCD5, hits give low values 0.994 | S. cerevisiae deletion strains, locus YPL031C, strain PHO85, hits give low values 0.808 | S. cerevisiae deletion strains, locus YPL153C, strain RAD53, hits give low values 0.774 | S. cerevisiae deletion strains, locus YPL204W, strain HRR25, hits give low values 0.74 | S. cerevisiae deletion strains, locus YPL209C, strain IPL1, hits give low values 0.983 | S. cerevisiae deletion strains, locus YPR025C, strain CCL1, hits give low values 1 | S. cerevisiae deletion strains, locus YPR106W, strain ISR1, hits give low values 0.976 | S. cerevisiae deletion strains, locus YPR111W, strain DBF20, hits give low values 0.974 | S. cerevisiae deletion strains, strain NNK1, hits give low values 0.975 | S. cerevisiae deletion strains, strain TSCII, hits give low values 0.968
